In the library only some 4.8% were active in any assay of this set; here they are far more common.
hgDAF-12 ag = H. glycines DAF-12 receptor agonists, primary screen, cell-based, luminescence, HEK293, GAL4 fusion, UAS-luciferase | AID 687014, 2013 | activation, % at 6.8 µM | Nuclear hormone receptor DAF-12 (Heterodera glycines), GAL4 fusion | 370,000 tested, 1.8% active | HEK293 GAL4-hgDAF12 UAS-luciferase reporter, agonist luminescence; normalized to butyrate control;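 active = activation above a cutoff set at the mean of all screened compounds plus 3 SD, cut at about 10% in these data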
ssDAF12 agonist = S. stercoralis DAF-12 nuclear receptor activators, primary screen, cell-based, luminescence, HEK293, GRIP1 co-expression, lit1-tk-luc. 370,000 tested, 1% active. Nuclear hormone receptor DAF-12 (Strongyloides stercoralis). activation, % at 6.8 µM. HEK293 ssDAF-12/GRIP1 lit1-tk-luc reporter; % of 3 µM dafachronic acid response. AID 652126, 2013;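 active = activation above the mean over all tested compounds plus 3 SD, cut at about 0.9% in these data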
Rev-erbA mod = modulators of Rev-erb alpha DNA binding, primary screen, biochemical, FITC-DNA, fluorescence polarization, uHTS. Nuclear receptor subfamily 1 group D member 1 (Homo sapiens), P20393. Rev-erbα–FITC-DNA binding, 90 min. activity, % at 10 µM. 370,000 tested, 0.79% active. AID 1259318, 2017;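 active = activity above about 14%, limit read from the data; passing the limit was not always enough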
Target sequence (P20393 whole entry, looked up): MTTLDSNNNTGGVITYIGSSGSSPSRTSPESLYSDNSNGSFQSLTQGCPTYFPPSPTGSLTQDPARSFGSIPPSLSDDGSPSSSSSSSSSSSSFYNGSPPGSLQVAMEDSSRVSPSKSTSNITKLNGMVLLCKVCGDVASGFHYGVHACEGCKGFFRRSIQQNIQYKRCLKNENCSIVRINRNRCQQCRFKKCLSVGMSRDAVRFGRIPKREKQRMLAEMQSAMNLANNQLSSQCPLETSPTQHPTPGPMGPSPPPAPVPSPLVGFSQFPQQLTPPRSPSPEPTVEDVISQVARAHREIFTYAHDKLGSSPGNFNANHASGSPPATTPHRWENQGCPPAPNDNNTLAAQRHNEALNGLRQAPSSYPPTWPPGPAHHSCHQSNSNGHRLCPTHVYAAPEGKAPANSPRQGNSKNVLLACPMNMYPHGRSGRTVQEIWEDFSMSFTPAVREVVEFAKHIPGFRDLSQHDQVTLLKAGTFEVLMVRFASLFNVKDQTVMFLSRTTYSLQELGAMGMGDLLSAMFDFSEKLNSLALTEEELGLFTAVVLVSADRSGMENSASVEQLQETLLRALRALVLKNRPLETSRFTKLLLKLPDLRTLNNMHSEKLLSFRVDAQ
DAX1 inh-1 = DAX1 (NR0B1) inhibitors, primary screen, cell-based, HEK293, Gal4-DAX1, luciferase luminescence; inhibition, % at 6.75 µM; HEK293 Gal4-DAX1 luciferase reporter; 340,000 tested, 0.99% active; Nuclear receptor subfamily 0 group B member 1 (Homo sapiens), P51843;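 active = inhibition above the mean over all tested compounds plus 3 SD, cut at about 4.2% in these data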;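 note: inhibition shows as a rise in luminescence from relieved DAX1 repression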
DAX1 inh-2 = DAX1 (NR0B1) inhibitors on StAR promoter, primary screen, cell-based, luminescence, SF-1 (NR5A1), full-length DAX-1 | AID 652010, 2013 | inhibition, % at 6.8 µM | 370,000 tested, 1.1% active | HEK293T StAR-luciferase reporter, SF-1/DAX-1 repression relief;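 active = inhibition above the mean over all tested compounds plus 3 SD, cut at about 3.6% in these data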;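 note: higher inhibition means more luminescence from relief of DAX-1 repression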
hcDAF12 agonist = H. contortus DAF-12 nuclear receptor activators, primary screen, cell-based, luminescence, HEK293, lit1-tk-luc reporter | 370,000 tested, 1.4% active | AID 652067, 2013 | activation, % at 6.8 µM | HEK293 hcDAF-12 lit1-tk-luc reporter; 0% DMSO, 100% Δ7-dafachronic acid;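 active = activation above the mean of all tested compounds plus 3 SD, cut at about 5.5% in these data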
hgDAF12 conf = H. glycines DAF-12 receptor agonists, confirmation, cell-based, luminescence, HEK293, GAL4-LBD fusion | activation, % at 6.8 µM | shares compounds with hgDAF-12 ag | 3,300 tested, 80% active | AID 743050, 2013 | HEK293 GAL4-hgDAF12 luciferase reporter, agonist mode; percent of butyrate response;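 active = mean activation over triplicate wells above the hit cutoff derived from the earlier primary screen, cut at about 11% in these data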
LXR ag 2 = LXR agonists, Gal4 luciferase reporter, confirmation, counter-screen for hgDAF-12 agonist project, cell-based, luminescence, HEK293, H. glycines campaign | shares compounds with hgDAF-12 ag | 24 h | activation, % at 6.8 µM | 3,300 tested, under 10 active | AID 743051, 2013;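 active = mean activation of the triplicate above a set limit carried over from the primary screen, none filed active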
Hits are given with their value; – = inactive; · = no result shown.

SMILES	hgDAF-12 ag	ssDAF12 agonist	Rev-erbA mod	DAX1 inh-1	DAX1 inh-2	hcDAF12 agonist	hgDAF12 conf	LXR ag 2
CCC(C)NC(=O)Cn1c(COc2ccc(Cl)cc2Cl)nc2ccccc21 (stereo not drawn)	16.1	–	–	–	–	–	16.8	–
Nn1c(SCC(=O)Nc2cc(C(F)(F)F)ccc2Cl)nnc1-c1n[nH]c2c1CCC2	–	–	–	·	–	–	·	·
CCS(=O)(=O)N1Cc2ccccc2CC1C(=O)Nc1cccc(OC)c1 (stereo not drawn)	14	–	–	–	–	–	–	–
O=C(NCCN1CCOCC1)c1ccccc1N1C(=O)[C@@H]2Cc3c([nH]c4ccccc34)C(c3ccc(F)cc3)N2C1=O (stereo partly drawn)	–	–	–	–	–	–	·	·
Cn1nc(-c2ccc(Cl)cc2)c2cc(C(=O)N3CCOCC3)sc21	–	–	–	–	–	–	·	·
O=C(Oc1ccc2ccccc2c1Cl)N1CCCC1	–	–	–	–	–	–	·	·
CCOc1ccc(Cc2nc(N)nc(N)n2)cc1	–	–	–	–	–	–	·	·
COc1ccc(NC(=O)/C=C/c2ccccc2)c([N+](=O)[O-])c1	15.6	–	–	–	–	–	12.0	–
Cc1ccc(NC(=O)c2cc(F)c(F)cc2Cl)nc1	17.2	–	–	–	–	–	11.1	–
CCC(C#Cc1ccccc1)N(C)C(N)=NC(=O)/C=C/c1ccccc1 (stereo not drawn)	–	–	–	·	·	–	·	·
Cn1c(O)c(N=NC(=O)C2COc3ccccc3O2)c2ccccc21 (stereo not drawn)	–	–	–	–	–	–	·	·
O=C(NC(=S)Nc1ccccc1)c1cccs1	15	–	–	4.5	–	–	17	–
CCC/C(=N/NC(=O)c1cccc(Cl)c1)c1ccccc1	16.6	–	–	–	–	–	–	–
COc1ccc(NC(=O)C(C)N=C2NS(=O)(=O)c3ccccc32)cc1S(N)(=O)=O (stereo not drawn)	15.0	–	–	–	–	–	–	–
O=S1(=O)N[C@@H](Cc2ccccc2)COc2cccc(NCCCN3CCOCC3)c21	–	–	–	·	–	–	·	·
O=C1C(Nc2ccccc2)=C2CCCC=C2N1c1ccccc1	13.5	–	–	–	4.2	–	–	–
COc1ccc(OCc2ccc(/C=N\NC(=O)c3sccc3C)o2)cc1	13.9	–	–	–	–	–	–	–
COC(=O)N1N=C(c2ccc(Br)cc2)CC1(O)C(F)(F)F (stereo not drawn)	14	1.6	–	–	–	–	11	–
O=C(CN1CCN(C(=O)c2cc(C3CC3)nn2-c2ccccc2)CC1)Nc1ccc(F)cc1	15	–	–	–	–	–	–	–
O=S(=O)(c1ccccc1)N1CCN(c2cccc(Cl)c2)CC1	–	–	–	–	–	–	·	·
C(#CC1=CCCCC1)CNCc1ccccc1	–	–	–	·	–	–	·	·
CC(C)(C)OC(=O)N1CCC(N[C@@H](Cc2c[nH]c3ccccc23)C(=O)NCC(c2ccccc2)c2ccccc2)(C(=O)NC2CCCCC2)CC1	–	–	–	·	·	–	·	·
c1ccc(-n2cnc3cc(NCc4ccco4)ccc32)cc1	17	–	–	–	4.5	–	–	–
COc1ccc(C(=O)Nc2cccc(OC(=O)c3ccco3)c2)cc1	14.0	–	–	–	–	–	13.7	–
Cc1ccn(-c2ccc(NC(=O)c3cccs3)cc2)n1	17.4	–	–	–	–	–	17.2	–
SMILES	hgDAF-12 ag	ssDAF12 agonist	Rev-erbA mod	DAX1 inh-1	DAX1 inh-2	hcDAF12 agonist	hgDAF12 conf	LXR ag 2
Cc1ccc2nc(-c3ccc4c(c3)NC(=O)CO4)cn2c1	14	–	–	–	4.5	–	14	–
CC(=O)c1sc(NC(=O)c2ccc(F)c(F)c2)nc1C	–	–	–	–	–	–	·	·
CCCCc1ccc2nc(NC(=O)c3cccs3)sc2c1	27.2	2.5	–	·	·	6.1	20.4	–
CCOc1ccc(NC(=O)c2ccco2)cc1	15.0	–	–	–	–	–	12.6	–
Cc1cccc(NC(=O)Cc2ccc(-c3ccccc3)cc2)n1	–	–	–	–	–	–	·	·
COCCNC(=O)c1noc2c1CCc1cc(OC)ccc1-2	14.0	–	–	–	–	–	11.6	–
CCC(=O)Nc1ccc2c(c1)C(=O)c1ccccc1C2=O	13.4	–	–	–	3.8	6.4	16.2	–
O=C(OCCN1CCN(C2CN(Cc3cn(Cc4ccccc4C(F)(F)F)nn3)S(=O)(=O)C2)CC1)c1cc2ccccc2o1 (stereo not drawn)	–	–	–	·	–	–	·	·
COc1ccc(-c2cc(=Nc3c(C)n(C)n(-c4ccccc4)c3=O)c3ccccc3o2)cc1	19	–	–	5.3	–	6.0	12	–
COC(=O)Cc1nnn2c1[C@@H](C)[C@@H](c1ccccc1Br)OC[C@H](C)C2	–	–	–	·	–	–	·	·
COc1cccc(N2CCN(C(=O)c3ccc4nc(N5CCCCC5)sc4c3)CC2)c1	21	–	–	5.5	–	–	–	–
COC(=O)c1cn(-c2ccc3c(c2)[C@@]2(CC(=O)N(C)C2c2ccccc2)C(=O)N3CC(C)C)nn1 (stereo partly drawn)	–	–	–	·	–	–	·	·
Oc1cccc(/C=N\Nc2nncc(-c3ccccc3)n2)c1	15.6	–	–	–	–	–	11.7	–
CC(=O)Nc1ccc2c(c1)CCCC2	–	–	–	–	–	–	·	·
CCCCOCCCNC(=O)C[C@H]1C[C@@]2(C(=O)OC)C(=C[C@H](C(C)(C)C)O[C@@H]2C)N(Cc2ccc(Cl)cc2Cl)C1=O	–	–	–	·	–	–	·	·
C[C@H]1COc2cc(N3CCOCC3)ccc2S(=O)(=O)N1	–	–	–	·	–	–	·	·
CCNC(=O)c1sc2cc(C)ccc2c1Cl	14.9	–	–	–	–	–	–	–
COc1ccc2ccccc2c1CN1CCN(c2ncc(Cc3ccccc3)cn2)CC1	–	–	–	·	–	–	·	·
CC(=O)Oc1cccc(NC(=O)c2cccc(C(=O)Nc3cccc(OC(C)=O)c3)c2)c1	–	–	–	–	–	–	·	·
O=C(Nc1ccc2c(c1)OCO2)c1cc2nc(C3CC3)cc(C(F)(F)F)n2n1	·	·	–	–	·	·	·	·

From PubChem BioAssay
